One experiment deals with Albumin (Bos taurus) (UniProt P02769). The experiment in a line: bovine serum albumin binders on microarray, profiling panel, artefact control for SMM control protein annotation, biochemical, small-molecule microarray, Alexa647 label, 635/667 nm fluorescence (AID 1118).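 Also: score merges 667 nm emission intensity and signal-to-noise per printed compound spot.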 Particulars: BSA-A647 binding, fluorescence 635 nm, higher = more signal.
Experiment [1] is described as follows: small-molecule microarray binders of probe aXIP, primary screen, biochemical, NeuroSMM set, 635/667 nm fluorescence (AID 1119).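 Also: probe is the protein aXip251-270 applied at 1 µg/mL to compound-printed slides; binding of probe to printed compounds measured as 667 nm fluorescence plus signal to noise.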 As to conditions: higher = more signal, called active from +8 up or from −8 down.
Experiment [2] can be described thus: small-molecule binders of probe aNOTCH3, primary screen, biochemical, small-molecule microarray, 635/667 nm fluorescence (AID 1120).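 Also: probe is a biotin-tagged antibody raised against NOTCH3 rather than NOTCH3 protein; score merges spot fluorescence near 667 nm with spot signal to noise.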 Particulars: higher = more signal.
Experiment [3] is described as follows: small-molecule binders of probe aNOTCH2, primary screen, biochemical, small-molecule microarray, 635/667 nm fluorescence (AID 1121).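 Also: score merges feature fluorescence read at 667 nm with its signal to noise.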 Particulars: higher = more signal.
For experiment [4], the target named is Carbonic anhydrase 2 (Homo sapiens) (UniProt P00918). As to the kind of experiment: CAII small-molecule binders, profiling panel, biochemical, small-molecule microarray, Alexa647-labelled CAII (AID 1122). Particulars: CAII-A647 binding fluorescence, higher = more signal.
Experiment [5] can be described thus: COS7 lysate on small-molecule microarray, probe aHis, 635 nm (AID 1123).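 Also: z-score combines 667nm fluorescence intensity with signal-to-noise per printed compound spot.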 Particulars: COS7 cell lysate, fluorescence, higher = more signal.
Experiment [6] in a line: compound binding in COS7 lysate, probe aLAP1, primary screen, cell lysate, small-molecule microarray (AID 1124).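 Also: lysate comes from COS7 cells expressing LAP1 and is applied at 0.3 µg/mL; score merges spot fluorescence near 667 nm with signal-to-noise over triplicate slides.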 Particulars: probe aLAP1, fluorescence, higher = more signal.
For the next experiment, the system named is Sam68 (KHDRBS1). The experiment in a line: Sam68 small-molecule binders, primary screen, biochemical, small-molecule microarray, 635 nm fluorescence (AID 1125).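 Also: score merges 667 nm channel intensity with signal to noise over triplicate slides.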 As to conditions: small-molecule microarray binding, higher = more signal.
In experiment [7] the test system is Chordin-like protein 2 (CHRDL2). As to the kind of experiment: CHRDL2 small-molecule binders, primary screen, biochemical, small-molecule microarray, 635 nm fluorescence (AID 1126).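 Also: printed compound slides probed with Chrdl2 protein at 4 µg/mL for 1 h at 4 C; score merges 667 nm emission intensity with signal to noise over three replicate slides.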 As to conditions: small-molecule microarray binding, fluorescence 635 nm; higher = more signal.
Experiment [8] addresses Concanavalin-A (Canavalia ensiformis) (UniProt P02866). As to the kind of experiment: ConA small-molecule binders, primary screen, artefact control for SMM control protein annotation, biochemical, small-molecule microarray, Alexa647 label, 635 nm (AID 1127).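 Also: z combines 667 nm emission intensity with signal-to-noise across three replicate slides.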 Particulars: ConA-A647 binding fluorescence, higher = more signal.
Experiment [9] in a line: anti-His antibody binders, primary screen, artefact control for SMM control protein annotation, biochemical, small-molecule microarray, 635 nm fluorescence (AID 1128).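 Also: score merges feature fluorescence with signal-to-noise for each printed compound spot.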 As to conditions: anti-His Alexa647 antibody binding, higher = more signal.
Experiment [10] deals with Human papillomavirus type 1a E7 protein (residues 1-88). The experiment in a line: HPV1a E7 small-molecule binders, primary screen, biochemical, small-molecule microarray, residues 1-88, 635 nm (AID 1129). Particulars: small-molecule microarray binding, fluorescence 635 nm; higher = more signal.
Experiment [11] has as its target Focal adhesion kinase 1 (Homo sapiens) (UniProt Q05397). The experiment in a line: small-molecule microarray binders of FAK, primary screen, biochemical, 635/667 nm fluorescence, BSA, DTT (AID 1130).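 Also: composite of spot emission at 667 nm and signal to noise over triplicate slides.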 Particulars: PTK2 binding, 635 nm fluorescence, higher = more signal.
The test system of experiment [12] is Fibrinogen (Alexa647-labelled). The experiment in a line: fibrinogen binders on compound microarrays, profiling panel, artefact control for SMM control-protein annotation, biochemical, small-molecule microarray, 635/667 nm fluorescence (AID 1131).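 Also: z-score merges 667 nm fluorescence with per-spot signal-to-noise over triplicate slides.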 Particulars: fibrinogen-A647 binding fluorescence, higher = more signal.
The target in experiment [13] is Follistatin (Homo sapiens) (UniProt P19883). As to the kind of experiment: follistatin binders on small-molecule microarrays, primary screen, biochemical, small-molecule microarray, 635/667 nm fluorescence (AID 1132). As to conditions: FST binding, 635 nm fluorescence, higher = more signal.
The target in experiment [14] is Fibroblast growth factor 2 (Homo sapiens) (UniProt P09038). As to the kind of experiment: FGF2 binders on small-molecule microarrays, primary screen, biochemical, small-molecule microarray, 635/667 nm fluorescence (AID 1133). As to conditions: small-molecule microarray binding, FGF2, fluorescence 635/667; higher = more signal.
The nature of experiment [15]: mitochondrial membrane potential change in A549 cells, profiling panel, cell-based, JC-1 fluorescence, basal, 24 h, 100 nL (AID 1138).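 Also: A549 lung adenocarcinoma cells under basal conditions with no added stimulus; test concentration not given here.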 As to conditions: higher = more signal.
In a further experiment the test system is Lefty1. As to the kind of experiment: Lefty1 binders on small-molecule microarrays, primary screen, biochemical, small-molecule microarray, 635/667 nm fluorescence (AID 1139). As to conditions: small-molecule microarray binding, fluorescence 635/667; higher = more signal.
Experiment [16] has as its system wheat germ agglutinin (Triticum aestivum), Alexa647-labelled. The experiment in a line: wheat germ agglutinin binders on compound microarrays, profiling panel, artefact control for SMM control-protein annotation, biochemical, small-molecule microarray, 635/667 nm fluorescence (AID 1140).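 Also: score merges 667 nm feature emission with signal to noise over triplicate slides.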 Particulars: WGA-A647 binding, 635 nm fluorescence, higher = more signal.
For experiment [17], the target named is Luciferin 4-monooxygenase (Photinus pyralis) (UniProt P08659). As to the kind of experiment: firefly luciferase enzyme inhibitors, primary screen, biochemical, luminescence, purified enzyme, 2006 set (AID 1141).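 Also: cell-free assay with purified firefly luciferase at 100 ng per well in PBS; test concentration not given here.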 Particulars: SteadyGlo luminescence, 30 min, higher = more signal, called active from +8 up or from −8 down.

Each structure is given as a SMILES string. The source made the active and inactive calls.

Luciferin 4-monooxygenase (Photinus pyralis), sequence (P08659 whole entry, looked up): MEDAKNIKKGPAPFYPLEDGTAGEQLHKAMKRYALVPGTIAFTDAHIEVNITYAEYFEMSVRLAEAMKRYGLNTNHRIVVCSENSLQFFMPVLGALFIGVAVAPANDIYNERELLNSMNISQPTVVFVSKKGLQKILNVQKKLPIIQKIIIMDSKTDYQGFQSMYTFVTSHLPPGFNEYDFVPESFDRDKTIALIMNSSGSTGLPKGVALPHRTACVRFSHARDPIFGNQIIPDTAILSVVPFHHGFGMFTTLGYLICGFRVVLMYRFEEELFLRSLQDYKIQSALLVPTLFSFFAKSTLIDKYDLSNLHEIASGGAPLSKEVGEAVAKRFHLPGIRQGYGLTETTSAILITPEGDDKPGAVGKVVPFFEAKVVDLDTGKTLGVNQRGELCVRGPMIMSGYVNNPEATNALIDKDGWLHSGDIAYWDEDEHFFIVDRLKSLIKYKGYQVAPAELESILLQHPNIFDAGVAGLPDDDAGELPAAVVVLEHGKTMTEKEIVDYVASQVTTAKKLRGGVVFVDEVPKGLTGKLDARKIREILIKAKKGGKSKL
Focal adhesion kinase 1 (Homo sapiens), sequence (Q05397 whole entry, looked up): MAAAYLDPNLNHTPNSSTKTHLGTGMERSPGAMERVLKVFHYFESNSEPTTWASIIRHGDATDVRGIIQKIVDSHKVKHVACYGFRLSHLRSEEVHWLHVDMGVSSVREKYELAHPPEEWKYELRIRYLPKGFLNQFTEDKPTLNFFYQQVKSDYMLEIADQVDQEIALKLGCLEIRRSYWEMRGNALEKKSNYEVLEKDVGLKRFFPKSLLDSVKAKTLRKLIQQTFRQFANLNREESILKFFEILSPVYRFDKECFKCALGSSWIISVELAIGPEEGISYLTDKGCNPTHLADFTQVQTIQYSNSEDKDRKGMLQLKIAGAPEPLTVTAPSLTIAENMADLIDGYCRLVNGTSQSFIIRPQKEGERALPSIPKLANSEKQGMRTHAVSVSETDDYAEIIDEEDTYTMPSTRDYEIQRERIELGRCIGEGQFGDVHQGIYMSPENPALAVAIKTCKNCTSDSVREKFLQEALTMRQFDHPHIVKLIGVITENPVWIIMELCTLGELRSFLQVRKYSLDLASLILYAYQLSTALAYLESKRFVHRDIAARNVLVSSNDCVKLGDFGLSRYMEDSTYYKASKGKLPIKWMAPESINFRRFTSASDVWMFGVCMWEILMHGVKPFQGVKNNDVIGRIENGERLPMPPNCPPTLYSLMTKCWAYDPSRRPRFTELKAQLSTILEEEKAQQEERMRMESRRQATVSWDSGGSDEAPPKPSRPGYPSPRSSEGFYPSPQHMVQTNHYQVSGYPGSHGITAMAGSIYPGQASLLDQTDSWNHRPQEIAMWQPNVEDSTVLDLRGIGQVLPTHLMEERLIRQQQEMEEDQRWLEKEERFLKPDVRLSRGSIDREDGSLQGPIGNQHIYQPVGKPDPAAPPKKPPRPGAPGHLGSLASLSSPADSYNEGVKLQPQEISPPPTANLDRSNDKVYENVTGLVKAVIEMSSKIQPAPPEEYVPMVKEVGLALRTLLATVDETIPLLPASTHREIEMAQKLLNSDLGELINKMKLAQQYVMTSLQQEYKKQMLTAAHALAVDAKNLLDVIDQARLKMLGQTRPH
Concanavalin-A (Canavalia ensiformis), sequence (P02866 whole entry, looked up): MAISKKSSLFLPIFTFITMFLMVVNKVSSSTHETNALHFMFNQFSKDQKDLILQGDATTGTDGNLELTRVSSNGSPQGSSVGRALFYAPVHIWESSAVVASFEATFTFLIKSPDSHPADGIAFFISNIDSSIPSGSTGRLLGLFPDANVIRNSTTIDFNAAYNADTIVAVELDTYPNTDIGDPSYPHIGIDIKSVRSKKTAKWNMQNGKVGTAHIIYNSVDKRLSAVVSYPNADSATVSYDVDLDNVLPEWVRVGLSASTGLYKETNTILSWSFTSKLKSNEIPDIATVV
Follistatin (Homo sapiens), sequence (P19883 whole entry, looked up): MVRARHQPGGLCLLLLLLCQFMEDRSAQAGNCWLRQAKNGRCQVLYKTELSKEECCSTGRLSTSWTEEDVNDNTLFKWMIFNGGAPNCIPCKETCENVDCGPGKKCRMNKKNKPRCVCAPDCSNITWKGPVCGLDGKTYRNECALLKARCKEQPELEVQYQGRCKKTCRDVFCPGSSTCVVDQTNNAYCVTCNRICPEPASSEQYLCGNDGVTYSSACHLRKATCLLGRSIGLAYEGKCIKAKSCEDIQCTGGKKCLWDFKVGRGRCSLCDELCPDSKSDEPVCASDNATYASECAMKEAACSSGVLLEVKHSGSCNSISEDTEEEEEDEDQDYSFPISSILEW
Fibroblast growth factor 2 (Homo sapiens), sequence (P09038 whole entry, looked up): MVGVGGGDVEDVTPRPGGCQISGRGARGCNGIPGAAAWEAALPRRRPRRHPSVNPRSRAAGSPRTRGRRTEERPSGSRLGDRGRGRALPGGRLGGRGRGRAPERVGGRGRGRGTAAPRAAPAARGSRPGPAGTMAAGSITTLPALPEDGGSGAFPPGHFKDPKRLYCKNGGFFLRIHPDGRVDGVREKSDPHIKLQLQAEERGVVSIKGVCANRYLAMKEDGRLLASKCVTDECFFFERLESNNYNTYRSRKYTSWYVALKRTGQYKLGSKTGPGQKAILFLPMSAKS
Albumin (Bos taurus), sequence (P02769 whole entry, looked up): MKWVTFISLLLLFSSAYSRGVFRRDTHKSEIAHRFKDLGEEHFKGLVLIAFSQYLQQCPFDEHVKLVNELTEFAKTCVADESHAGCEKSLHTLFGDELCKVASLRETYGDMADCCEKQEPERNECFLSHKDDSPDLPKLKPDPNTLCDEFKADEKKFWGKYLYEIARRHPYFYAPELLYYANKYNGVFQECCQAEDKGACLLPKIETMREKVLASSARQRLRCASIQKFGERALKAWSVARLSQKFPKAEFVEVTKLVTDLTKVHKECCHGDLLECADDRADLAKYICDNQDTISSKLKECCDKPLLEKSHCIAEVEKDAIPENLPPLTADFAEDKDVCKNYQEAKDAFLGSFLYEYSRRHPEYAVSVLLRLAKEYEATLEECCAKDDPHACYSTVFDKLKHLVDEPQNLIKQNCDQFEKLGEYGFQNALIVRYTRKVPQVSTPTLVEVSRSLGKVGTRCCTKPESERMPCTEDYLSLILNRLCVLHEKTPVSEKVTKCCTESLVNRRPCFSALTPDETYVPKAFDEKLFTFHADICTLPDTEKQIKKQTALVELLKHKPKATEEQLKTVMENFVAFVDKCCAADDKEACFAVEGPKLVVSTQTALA

As for `CN1C(=O)C2C=CC(C(O)c3ccccn3)N(N(c3ccccc3)c3ccccc3)C2C1=O` (stereo not given), the composite z-score with Albumin (Bos taurus) was 0.206; in experiment [2] it was -0.004; in experiment [3] it was -0.0166; in experiment [4] it was 0.822; in experiment [5] it was -0.123; in experiment [6] it was 1.04. The composite z-score with Sam68 (KHDRBS1) was -0.349; in experiment [7], 0.227; in experiment [8], 0.291; in experiment [9] it was 0.375; in experiment [10], 0.669; in experiment [11], 0.0673. The composite z-score in [12] stood at 0.66; in experiment [13], 0.82; in [14], 0.397; with Lefty1 it was 0.0714; in [16] it was 0.747. The composite Z-score in experiment [1] is 1.31 (inactive). Also, the z-score in experiment [15] was 0.613; in experiment [17], -0.009 (inactive).
As for `C=CCOC(=O)[C@H]1[C@@H]2C(=O)O[C@@H](c3ccccc3)[C@@H](c3ccccc3)N2[C@@H](c2ccc(OCCOC(=O)[C@@H]3C[C@@H]4C(=O)N5CCC[C@H]5C(=O)N4[C@@H]3c3ccc(O)cc3)cc2)[C@]12C(=O)Nc1ccc(I)cc12`, the composite z-score in the experiment with Albumin (Bos taurus) was -0.572; in [2], -0.33; in [3], -0.118; in experiment [4], 0.0118; in experiment [5], 0.897; in [6], 0.163. In addition, the composite z-score in the experiment with Sam68 (KHDRBS1) was 0.27; in experiment [7], 0.851; in experiment [8], 1.01; in [9] it was 0.796; in [10] it was 0.246; in [11], 0.0398. Moreover, the composite z-score is 0.664 in experiment [12]; 1.36 in experiment [13]; 1.16 in experiment [14]; 0.698 in the experiment on Lefty1; 0.671 in [16]. Further, the composite Z-score in experiment [1] is 0.486 (inactive). Besides, the figures for the z-score in experiment [15] and in [17] were -1.28 and -0.873 (inactive), respectively.
As to `COC(=O)CCCCCCC(=O)Nc1ccc(NC(=O)CCCC[P+](c2ccccc2)(c2ccccc2)c2ccccc2)cc1`, the composite z-score is -0.637 with Albumin (Bos taurus); 0.116 in [2]; -0.134 in [3]; -0.281 in experiment [4]; -0.478 in experiment [5]; 0.116 in experiment [6]. The composite z-score with Sam68 (KHDRBS1) was 0.559; in experiment [7], 1.26; in [8], 0.0666; in experiment [9], 0.703; in [10] it was 0.289; in experiment [11], -0.507. Also, the composite z-score in experiment [12] was -0.722; in [13], 1.01; in [14], 0.626; in the experiment on Lefty1, 1.23; in [16] it was 0.0334. In addition, in experiment [1], the composite Z-score was 0.0895 (inactive). In addition, the z-score in experiment [15] was 0.679; in [17], 1.3 (inactive).
With `COCCOC(=O)N1C(=O)[C@@]2(c3cc(C#CC4=CCCCC4)ccc31)[C@H](c1ccc(OCCO)cc1)N1[C@H](c3ccccc3)[C@H](c3ccccc3)OC(=O)[C@H]1[C@@H]2C(=O)NC[C@H](O)c1ccccc1`, the composite z-score was -0.298 with Albumin (Bos taurus); 0.164 in experiment [2]; 0.0629 in [3]; 0.326 in [4]; 1.22 in [5]; 0.875 in [6]. Also, the composite z-score with Sam68 (KHDRBS1) is 1.31; in [7], 1.41; in experiment [8], 1.12; in [9] it was 0.392; in [10], 1.16; in experiment [11] it was 0.499. Moreover, the composite z-score in experiment [12] was 0.295; in experiment [13] it was 1.48; in experiment [14], 1.82; with Lefty1 it was 1.65; in experiment [16] it was -0.127. Besides, the composite Z-score in experiment [1] is 0.193 (inactive). Besides, the values for the z-score in [15] and in [17] were -1.4 and -2.06 (inactive), respectively.
In the case of `C=C(C)C1CCC(C(O)C2C=CC3C(=O)N(C)C(=O)C3N2N2CCCCC2)CC1` (stereo not given), the composite z-score with Albumin (Bos taurus) is 0.735; in experiment [2], 0.223; in experiment [3], 0.0598; in experiment [4], 0.514; in [5] it was 2.03; in experiment [6], 0.386. The composite z-score worked out at 1.29 in the experiment with Sam68 (KHDRBS1); 1.24 in experiment [7]; 1.12 in experiment [8]; 1.17 in experiment [9]; 1.24 in [10]; 0.525 in experiment [11]. Besides, the composite z-score in [12] turned out to be 0.884; in experiment [13], 1.21; in [14], 0.286; with Lefty1, 0.962; in experiment [16] it was 1. For the same compound, the composite Z-score in experiment [1] is 0.172 (inactive). Besides, the z-score is 0.32 in [15] and 0.344 (inactive) in experiment [17].
Regarding `CC(C)C(CO)N1C(=O)[C@@H]2C3C(=O)OCCC/C=C\[C@H]3OC23C=CCN(C(C)(C)C)C(=O)[C@@H]13` (stereo not given in full), the composite z-score is -0.632 in the experiment with Albumin (Bos taurus); -0.304 in [2]; -0.156 in experiment [3]; 0.815 in experiment [4]; -0.12 in experiment [5]; -0.281 in experiment [6]. Besides, the composite z-score is -0.142 in the experiment on Sam68 (KHDRBS1); -0.438 in experiment [7]; -1.47 in experiment [8]; -0.539 in [9]; -0.768 in [10]; -0.147 in experiment [11]. For the same compound, the composite z-score in [12] is -2.19; in experiment [13] it was -0.895; in experiment [14], -0.363; in the experiment with Lefty1, -0.404; in experiment [16], -1.04. Besides, the composite Z-score in experiment [1] is -0.115 (inactive). Moreover, the z-score in experiment [15] was -0.0938; in [17], -0.197 (inactive).

For the origin of these results see PubChem BioAssay.
